# Results filed as inconclusive are left out. Entries that show only a call come without a potency. Values without a mark were called inactive. Active and inactive are the calls of the source. Unless noted, calls come from the whole dose curve; as a rule, active = well fitted curve in the direction sought with a large enough effect; inconclusive = small, poorly fitted or top-dose-only effect, or another doubt; inactive = no such curve, though single readings can be large; an effect the other way counts as inactive or inconclusive.
# How the values were obtained:
# [1] = target: Calcium and integrin-binding protein 1 (Homo sapiens) (UniProt Q99828); test: Primary qHTS for Identification of Calcium Integrin Binding Protein 1 (CIB1) Competitor (AID 1508620);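 note: GST tagged CIB1 binding a fluorescein labelled alphaIIb integrin peptide tracer; top concentration of the series differs between compounds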
# How it was run: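 Fluorescence polarization competition: GST-tagged CIB1 (1 uM final) preincubated with compound 15 min at room temperature, then FITC-labelled alphaIIb peptide (100 nM final) added. After 15 min at room temperature, polarization read at Ex 480/Em 540.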
# [2] = Primary qHTS for inhibitors of nuclear receptor binding SET domain protein 2 (NSD2) in an RCH-ACV wild type WT cells (2C) (AID 1645877); note: nearly all actives have a fitted effect of over 70% in size; note: potency is the fitted concentration of half-maximal effect
# [3] = Primary qHTS for inhibitors of nuclear receptor binding SET domain protein 2 (NSD2) in an isogenic RCH-ACV NSD2 p.E1099K mutant (9B) (AID 1645876); note: nearly all actives have a fitted effect of over 70% in size; note: potency is the fitted concentration of half-maximal effect
# [4] = target: Cytochrome P450 2D6 (Homo sapiens) (UniProt P10635); test: Cytochrome P450 family 2 subfamily D member 6 (CYP2D6) small molecule antagonists: luciferase biochemical (cell-free) qHTS assay (AID 1645840; active = well fitted curve in the direction sought with a large enough effect in the repeat runs; an effect the other way counts as inactive or inconclusive; note: nearly all actives have a fitted effect of over 55% in size; note: potency is the fitted concentration of half-maximal effect)
# How it was run: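 P450-Glo CYP2D6 system: proluciferin substrate converted by enzyme to luciferin, read by luminescence proportional to activity. Enzyme-substrate mix with compound 10 min at room temperature, then NADPH regeneration 1 h before detection reagent.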
# [5] = target: Cytochrome P450 2C9 (Homo sapiens) (UniProt P11712); test: Cytochrome P450 family 2 subfamily C member 9 (CYP2C9) small molecule antagonists: luciferase biochemical (cell-free) qHTS assay (AID 1645842; active = well fitted curve in the direction sought with a large enough effect in the repeat runs; an effect the other way counts as inactive or inconclusive; note: nearly all actives have a fitted effect of over 55% in size; note: potency is the fitted concentration of half-maximal effect)
# How it was run: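 P450-Glo CYP2C9 system: proluciferin substrate with enzyme in mix containing 0.4% BSA, 10 min at room temperature, then NADPH regeneration solution added and incubated 1 h at 37C. Detection reagent stopped reaction; luminescence read after 20 min as RLU.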
# Cytochrome P450 2C9 (Homo sapiens), sequence (P11712 whole entry, looked up): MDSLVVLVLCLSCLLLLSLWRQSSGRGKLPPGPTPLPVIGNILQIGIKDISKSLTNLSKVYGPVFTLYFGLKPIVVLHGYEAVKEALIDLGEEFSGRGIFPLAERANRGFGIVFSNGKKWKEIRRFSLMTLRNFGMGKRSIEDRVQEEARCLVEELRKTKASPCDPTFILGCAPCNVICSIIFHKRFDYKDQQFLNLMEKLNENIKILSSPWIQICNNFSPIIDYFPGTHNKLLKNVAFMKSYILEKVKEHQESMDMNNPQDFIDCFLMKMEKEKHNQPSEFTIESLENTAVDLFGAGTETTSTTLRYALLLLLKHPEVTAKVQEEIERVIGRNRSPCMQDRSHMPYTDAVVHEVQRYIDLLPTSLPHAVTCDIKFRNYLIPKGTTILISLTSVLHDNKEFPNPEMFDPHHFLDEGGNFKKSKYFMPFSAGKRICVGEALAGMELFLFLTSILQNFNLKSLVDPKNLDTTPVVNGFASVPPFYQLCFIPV
# Cytochrome P450 2D6 (Homo sapiens), sequence (P10635 whole entry, looked up): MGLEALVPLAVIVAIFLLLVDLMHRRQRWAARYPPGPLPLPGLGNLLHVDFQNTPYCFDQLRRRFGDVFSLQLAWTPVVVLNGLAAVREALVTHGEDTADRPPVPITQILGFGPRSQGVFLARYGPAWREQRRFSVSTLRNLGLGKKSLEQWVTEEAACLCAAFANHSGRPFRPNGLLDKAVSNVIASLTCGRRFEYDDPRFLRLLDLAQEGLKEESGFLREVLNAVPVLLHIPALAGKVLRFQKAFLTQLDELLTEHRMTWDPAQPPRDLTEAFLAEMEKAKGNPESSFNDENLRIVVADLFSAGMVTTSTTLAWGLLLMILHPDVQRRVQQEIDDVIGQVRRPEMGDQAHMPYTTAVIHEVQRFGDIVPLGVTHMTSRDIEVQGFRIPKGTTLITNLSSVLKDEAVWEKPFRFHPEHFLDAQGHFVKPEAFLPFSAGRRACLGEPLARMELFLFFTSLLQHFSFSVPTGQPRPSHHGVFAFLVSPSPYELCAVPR
# Calcium and integrin-binding protein 1 (Homo sapiens), sequence (Q99828 whole entry, looked up): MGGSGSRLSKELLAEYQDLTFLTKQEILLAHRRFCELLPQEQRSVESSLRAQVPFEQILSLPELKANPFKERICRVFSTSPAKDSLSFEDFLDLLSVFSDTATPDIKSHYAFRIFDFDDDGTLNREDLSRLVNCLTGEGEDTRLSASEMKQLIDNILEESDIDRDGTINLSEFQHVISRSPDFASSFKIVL
structure (smiles),measurement,setting,value
CC1(C)CC[C@]2(C(=O)O)CC[C@]3(C)C(=CCC4[C@@]5(C)C[C@H](O)[C@H](O[C@@H]6O[C@H](CO)[C@@H](O)[C@H](O)[C@H]6O)[C@@](C)(CO)C5[C@H](O)C[C@]43C)[C@@H]2C1 (some centres undefined),Potency,[1],inactive
same,Potency,[2],inactive
C/C=C(\C)C(=O)O[C@H]1C=CC(=O)O[C@H]1/C=C/[C@H](O)[C@@H](C)O,Potency,[1],inactive
same,Potency,[2],23 µM (active)
CC1(C)C2CCC1(C)C(OC(=O)C(O)(CC(=O)O)CC(=O)O)C2 (centres undefined),Potency,[1],inactive
same,Potency,[3],inactive
same,Potency,[2],inactive
CCCc1[nH]nc2c1C(c1cc(Cl)cc(Cl)c1O)C(C#N)=C(N)O2 (centres undefined),Potency,[4],2.13 µM (active)
same,Potency,[5],12 µM (active)
O=C(NC1CCN(CC(F)(F)F)CC1)c1ccc(-c2cccc(F)c2)nc1,Potency,[5],inactive
same,Potency,[3],inactive
same,Potency,[2],inactive
O=C(OCC(O)CO[C@@H]1O[C@H](C(=O)O)[C@@H](O)[C@H](O)[C@H]1O)c1ccccc1 (some centres undefined),Potency,[1],inactive
same,Potency,[3],inactive
same,Potency,[2],inactive
Oc1ccc2c(-c3c(-c4ccccn4)nn4c3CCC4)ccnc2c1,Potency,[4],inactive
same,Potency,[5],inactive
O=C(CCCCC1CCCCC1)N1CCC(c2cnc[nH]2)CC1,Potency,[4],5.35 µM (active)
same,Potency,[3],23 µM (active)
CCCO[C@@H]1O[C@H](CO)[C@@H](O)[C@H](O)[C@H]1O[C@@H]1OC[C@@H](O)[C@H](O)[C@H]1O,Potency,[1],inactive
same,Potency,[3],inactive
same,Potency,[2],inactive
COc1cc(C[C@@]2(O)CO[C@@H](c3ccc(O[C@@H]4O[C@H](CO)[C@@H](O)[C@H](O)[C@H]4O)c(OC)c3)[C@H]2CO)ccc1O,Potency,[1],inactive
same,Potency,[3],inactive
same,Potency,[2],inactive
Cc1ccccc1NC(=O)Nc1ccc(CN2C(=O)N([C@@H](CC(C)C)C(=O)N[C@@H](CC(=O)O)c3ccccc3)C(=O)C2(C)C)cc1,Potency,[4],inactive
same,Potency,[3],inactive
same,Potency,[2],inactive
C/C=C(/C)C(=O)O[C@@H]1C[C@@H](OC(=O)/C(C)=C\C)[C@@]2(C)C3C(=O)C=C(C)C2C3C1(C)C,Potency,[1],inactive
same,Potency,[3],inactive
same,Potency,[2],inactive
CC1C(O)C(O)C2C(C(=O)OCCc3ccc(O)cc3)=COC(O[C@@H]3O[C@H](CO)[C@@H](O)[C@H](O)[C@H]3O)C12 (some centres undefined),Potency,[3],inactive
CC1=C[C@H]2[C@@H](CC1=O)[C@H](C)C[C@H](O)[C@H]2C(C)C,Potency,[1],inactive
same,Potency,[2],inactive
C=C(C(=O)OC)[C@]12O[C@@](C)(CC[C@@]3(O)/C(=C\C)C(=O)O[C@]3(C)C[C@@H]1OC(=O)C(CO)CN1CCCC1C(=O)O)CC2=O (some centres undefined),Potency,[1],inactive
same,Potency,[2],6.82 µM (active)
COc1ccc(S(=O)(=O)Nc2nc(-c3cccc([N+](=O)[O-])c3)cs2)cc1OC,Potency,[5],4.25 µM (active)
same,Potency,[3],inactive
same,Potency,[2],inactive
CC1(C)C[C@H](O)C[C@@]2(C)[C@H]1[C@H](O)C=C1COC(=O)[C@@]12O,Potency,[1],inactive
same,Potency,[3],inactive
same,Potency,[2],inactive
CC1(C(=O)O)CCCC2(C)C3CCC4CC3(CCC12)CC4C(=O)O (centres undefined),Potency,[3],inactive
same,Potency,[2],inactive
COc1cc(/C=C/c2ccccc2)c(C(=O)O)c(O)c1CC=C(C)C,Potency,[3],inactive
same,Potency,[2],inactive
CC(C)=CCC[C@](C)(O[C@@H]1O[C@H](CO)[C@@H](O)[C@H](O)[C@H]1O)[C@H]1CC[C@]2(C)[C@@H]1[C@H](O)CC1[C@@]3(C)CC[C@H](O)C(C)(C)C3[C@@H](O[C@@H]3O[C@H](CO)[C@@H](O)[C@H](O)[C@H]3O[C@@H]3O[C@@H](C)[C@H](O)[C@@H](O)[C@H]3O)C[C@]12C (some centres undefined),"activity change, negative = viability loss",[3],-2.5% [at 9.23 µM]
same,"activity change, negative = cell killing",[2],-9.19% [at 9.23 µM]
CCC(C)C(C(=O)O)N1Cc2c(OCC=C(C)C)c(C)c(OC)c(C(=O)O)c2C1=O (centres undefined),Potency,[3],inactive
same,Potency,[2],inactive
C=C1CCC2C(C)(C)CC(O)CC2(C)C1CCC(C)CCOC(=O)CCC(=O)O (centres undefined),Potency,[3],inactive
O=C(O)CC1(O)C(=O)Nc2ccccc21 (centres undefined),Potency,[3],inactive
same,Potency,[2],inactive
C/C=C(/C)C(=O)OC1CC(C)(C)CC2C3=CCC4C5(C)CCC(OC6OC(C)C(OC7OC(C(=O)O)C(O)C(OC8OC(CO)C(O)C(O)C8OC8OC(CO)C(O)C(O)C8O)C7O)C(O)C6O)C(C)(C)C5CCC4(C)C3(C)C(OC(=O)/C=C/C=C/C=C/CCC)C(OC(C)=O)C12CO (centres undefined),"activity change, negative = viability loss",[3],-8.21% [at 9.23 µM]
same,"activity change, negative = cell killing",[2],-14.8% [at 9.23 µM]
CC(=O)OC12CC(C)C(O)C1/C=C(/COC1OC(CO)C(O)C(O)C1O)CCC1C(/C=C(\C)C2=O)C1(C)C (centres undefined),Potency,[3],inactive
same,Potency,[2],inactive
CC1(C)O[C@H]2CC(=O)OC[C@@]23C1=C(O)C(=O)[C@]1(C)C3CC[C@@]2(C)[C@H](c3ccoc3)OC(=O)[C@H]3O[C@]321 (some centres undefined),Potency,[3],inactive
same,Potency,[2],inactive
C=CC1(C)C=C2CC[C@H]3[C@@](C)(C(=O)O)CCC[C@]3(C)C2CC1 (some centres undefined),Potency,[3],inactive
same,Potency,[2],inactive
C=C(C)[C@@H]1CC[C@]2(C(=O)O)CC[C@]3(C)C(CCC4[C@]5(C)C(CC[C@]43C)C(C)(C)[C@@H](O)[C@@H]5C(=O)O)C12 (some centres undefined),Potency,[3],inactive
same,Potency,[2],inactive
COc1cc(-c2ccc(O)cc2)c(OC)c(O)c1C1=CC(=O)OC1CC(=O)O (centres undefined),Potency,[3],inactive
same,Potency,[2],inactive
CCC/C=C1\OC(=O)C2=C1CCC(O)C2O (centres undefined),Potency,[3],inactive
same,Potency,[2],inactive
C=C(C)[C@@H]1CC[C@]2(CO)CC[C@]3(C)[C@H](CC[C@@H]4[C@@]5(C)CC[C@H](O)C(C)(C)[C@@H]5CC[C@]43C)[C@@H]12,Potency,[3],inactive
same,Potency,[2],inactive
C/C1=C\CC(C)(C)/C=C/C/C(C(=O)O)=C/CC1,Potency,[3],inactive
same,Potency,[2],inactive
O=C(/C=C/c1ccccc1)OC[C@H]1O[C@@H](OC(=O)c2cc(O)c(O)c(O)c2)[C@H](O)[C@@H](O)[C@@H]1O,Potency,[3],inactive
same,Potency,[2],inactive
CC(C)(Oc1ccc(-c2nc3cc(Cl)ccc3s2)cc1)C(=O)O,Potency,[3],inactive
same,Potency,[2],inactive
CC(C)=CCC/C(C)=C/CO[C@@H]1O[C@H](CO[C@@H]2O[C@@H](CO)[C@H](O)[C@H]2O)[C@@H](O)[C@H](O)[C@H]1O,Potency,[3],inactive
same,Potency,[2],inactive
CC1(C)COC(=O)[C@@H]1O[C@@H]1O[C@H](CO)[C@@H](O)[C@H](O)[C@H]1O,Potency,[3],inactive
same,Potency,[2],inactive
Cc1c(O)cc2c(c1O)COC1(O)CCCOC21 (centres undefined),Potency,[3],inactive
same,Potency,[2],inactive
CC(=O)OCC1=C[C@@H]2OC(=O)C3=CO[C@@H](O[C@@H]4O[C@H](CO)[C@@H](O)[C@H](O)[C@H]4O)[C@H]1[C@@H]32,Potency,[3],inactive
same,Potency,[2],inactive
CC(=O)[C@@H]1C[C@H](C(C)(C)O[C@@H]2O[C@H](CO)[C@@H](O)[C@H](O)[C@H]2O)CC[C@@]2(CO)OC(=O)C[C@@H]12,Potency,[3],inactive
same,Potency,[2],inactive
COc1ccc(/C=C/C(=O)O[C@@H]2[C@@H](OC(C)=O)[C@@H](OC(C)=O)[C@H](O[C@H]3[C@@H]4C=CO[C@@H](O[C@@H]5O[C@H](CO)[C@@H](O)[C@H](O)[C@H]5O)[C@@H]4[C@@]4(CO)O[C@@H]34)O[C@H]2C)cc1,Potency,[3],inactive
same,Potency,[2],inactive
CC1=CC(=O)C2C(C)(C)CCC[C@]2(C)[C@H]1CC[C@H](C)CC(=O)O (some centres undefined),Potency,[3],inactive
same,Potency,[2],inactive
CC1CC2(O)OC(=O)C3=C2C(CCC3)[C@@]12C[C@@H](c1ccoc1)OC2=O (some centres undefined),Potency,[3],inactive
same,Potency,[2],inactive
O=C1C[C@@]2(C(=O)N1)C(=O)N(Cc1ccc(Br)cc1F)C(=O)c1cccn12,Potency,[3],inactive
same,Potency,[2],inactive
CC1(C)CCC2(C(=O)O)C(O)CC3(C)C(=CCC4C5(C)CCC(OC6OC(CO)C(O)C(O)C6OC6OC(CO)C(O)C(O)C6OC6OCC(O)(CO)C6O)C(C)(C)C5CCC43C)C2C1 (centres undefined),"activity change, negative = viability loss",[3],3.44% [at 9.23 µM]
same,"activity change, negative = cell killing",[2],2.63% [at 9.23 µM]
CCc1nnc(NS(=O)(=O)c2ccc(NC(=S)NC(=O)/C=C/c3ccc(F)cc3)cc2)s1,Potency,[3],inactive
same,Potency,[2],inactive
COc1cc(O)cc2c1C(=O)OC(C)C2 (centres undefined),Potency,[3],inactive
same,Potency,[2],inactive
C[C@@H]1O[C@@H](OC2C(CO)OC(OCC3OC(OC(=O)[C@]45CCC(C)(C)CC4C4=CCC6[C@@]7(C)CC[C@@H](O)[C@](C)(C(=O)O)C7CC[C@@]6(C)[C@]4(C)CC5)C(O)C(O)C3O)C(O)C2O)[C@H](O)[C@H](O)[C@H]1O (some centres undefined),"activity change, negative = viability loss",[3],0.361% [at 9.23 µM]
same,outcome,[2],inactive [at 9.23 µM]
CC(C)(O)C1CC=C(C(=O)OC[C@H]2O[C@@H](OC(=O)C3=CCC(C(C)(C)O)CC3)[C@H](O)[C@@H](O)[C@@H]2O)CC1 (some centres undefined),Potency,[3],inactive
same,Potency,[2],inactive
COc1c(C)c(OCC(O)C(C)(C)O)cc2c1CNC2=O (centres undefined),Potency,[3],inactive
same,Potency,[2],inactive
COC(=O)C1C(O)CCC2CN3CCc4c([nH]c5ccccc45)C3CC21 (centres undefined),Potency,[3],inactive
same,Potency,[2],inactive
CC(C)c1ccc2c(c1)[C@H](O)CC1[C@@](C)(C(=O)O)CCC[C@]21C (some centres undefined),Potency,[3],inactive
same,Potency,[2],inactive
CC(=O)/C=C/C1(O)C(C)=CC(=O)CC1(C)C (centres undefined),Potency,[3],inactive
same,Potency,[2],inactive
N=C(N)c1ccc2nc(-c3cc(CC(=O)NC(CC(=O)O)C(=O)O)cc(-c4cc(S(N)(=O)=O)ccc4O)c3O)[nH]c2c1 (centres undefined),Potency,[3],inactive
same,Potency,[2],inactive
COc1ccc(CCC(=O)c2c(O)cc(O[C@@H]3O[C@H](CO)[C@@H](O)[C@H](O)[C@H]3O[C@@H]3O[C@@H](C)[C@H](O)[C@@H](O)[C@H]3O)cc2O)cc1O,Potency,[3],inactive
same,Potency,[2],inactive
C=C(CCO)C(=O)OCC1OCC(OC(=O)C(=C)CCO[C@@H]2O[C@H](CO)[C@@H](O)[C@H](O)[C@H]2O)C(O)C1O (some centres undefined),Potency,[3],inactive
same,Potency,[2],inactive
O=C(O)CCc1ccc(NCc2cccc3c2CCCN3CCOc2ccccc2)cc1F,Potency,[3],inactive
same,Potency,[2],inactive
